According to the supplement of paper PMC9023506:
Counter-ions that a name gives are not always drawn.

system: Danio rerio larvae (5 dpf); assay: activity during period 15 (no stimuli), difference vs DMSO (percentage points (treated minus DMSO)); higher = more of the behaviour than the DMSO vehicle control; conditions: 10 µM; exposure time: 3 h pre-incubation + 3 h imaging
Summary of the method: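 5-dpf wild-type zebrafish larvae in 96-well ProxiPlates were exposed to library drugs at 10 µM (diluted 1000× from DMSO stocks into egg water). There were 48 larvae per drug, exposed 3 h before and 3 h during imaging at 28.5 °C. Images taken every 6 s covered a 3-h program of rest, moving coloured lines and acoustic pulses, and an ImageJ macro scored movement and upper-half location. Each behaviour score is the treated-group mean minus the DMSO vehicle mean, in percentage points.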

Row | Compound | activity during period 15
1 | CN(C)C(=N)NC(=N)N [Metformin hydrochloride] | -4.35
2 | CC(C)OC(=O)C(C)(C)Oc1ccc(C(=O)c2ccc(Cl)cc2)cc1 [Fenofibrate] | 6.23
3 | N#Cc1ccc2[nH]cc(CCCCN3CCN(c4ccc5oc(C(N)=O)cc5c4)CC3)c2c1 [Vilazodone hydrochloride] | -28.4
4 | Nc1nc(NC2CC2)c2ncn([C@H]3C=C[C@@H](CO)C3)c2n1 [Abacavir hemisulfate] | -3.3
5 | Clc1ccccc1C(c1ccccc1)(c1ccccc1)n1ccnc1 [Clotrimazole] | -30.5
6 | NC(=O)c1ncn([C@@H]2O[C@H](CO)[C@@H](O)[C@H]2O)n1 [Ribavirin] | -3.78
7 | O=C(O)C[C@H](O)C[C@H](O)/C=C/c1c(C2CC2)nc2ccccc2c1-c1ccc(F)cc1 [Pitavastatin calcium] | -4.44
